Data taken from PubChem BioAssay (Tox21).
Values without a mark were called inactive. Records with an inconclusive call do not appear. A call without a number means that no potency is given here. The source made the active and inactive calls. Unless noted, calls follow the shape of the dose curve; as a rule, active = well fitted curve in the direction sought with a large enough effect in the repeat runs; inconclusive = weak or mixed curves; inactive = no such curve, though single readings can be large; an effect the other way counts as inactive or inconclusive.

How the values were obtained:
[1] = qHTS assay to identify small molecule agonists of the estrogen receptor alpha (ER-alpha) signaling pathway in the presence of an antagonist - cell viability counter screen (AID 1259386);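 also: series mostly up to about 92 µM; cells exposed to compounds for 22 h at 37 °C before the viability read; nearly all actives have a fitted effect of over 30% in size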
Outline: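 Read-out: CellTiter-Fluor fluorescence after 1hr reagent incubation, measured in the same wells as the luciferase readout. VM7Luc4E2 cells were exposed to 15 compound concentrations with 10.0nM ICI-182,780 for 22hr at 37C.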

[2] = target: Progesterone receptor (Homo sapiens) (UniProt P06401); assay: qHTS assay to identify small molecule agonists of the progesterone receptor (PR) signaling pathway (AID 1346784; calls by dose curve; also: nearly all actives have a fitted effect of over 30% in size; also: potency is read from the fitted curve at half-maximal effect)
Progesterone receptor (Homo sapiens), sequence (P06401 whole entry, looked up): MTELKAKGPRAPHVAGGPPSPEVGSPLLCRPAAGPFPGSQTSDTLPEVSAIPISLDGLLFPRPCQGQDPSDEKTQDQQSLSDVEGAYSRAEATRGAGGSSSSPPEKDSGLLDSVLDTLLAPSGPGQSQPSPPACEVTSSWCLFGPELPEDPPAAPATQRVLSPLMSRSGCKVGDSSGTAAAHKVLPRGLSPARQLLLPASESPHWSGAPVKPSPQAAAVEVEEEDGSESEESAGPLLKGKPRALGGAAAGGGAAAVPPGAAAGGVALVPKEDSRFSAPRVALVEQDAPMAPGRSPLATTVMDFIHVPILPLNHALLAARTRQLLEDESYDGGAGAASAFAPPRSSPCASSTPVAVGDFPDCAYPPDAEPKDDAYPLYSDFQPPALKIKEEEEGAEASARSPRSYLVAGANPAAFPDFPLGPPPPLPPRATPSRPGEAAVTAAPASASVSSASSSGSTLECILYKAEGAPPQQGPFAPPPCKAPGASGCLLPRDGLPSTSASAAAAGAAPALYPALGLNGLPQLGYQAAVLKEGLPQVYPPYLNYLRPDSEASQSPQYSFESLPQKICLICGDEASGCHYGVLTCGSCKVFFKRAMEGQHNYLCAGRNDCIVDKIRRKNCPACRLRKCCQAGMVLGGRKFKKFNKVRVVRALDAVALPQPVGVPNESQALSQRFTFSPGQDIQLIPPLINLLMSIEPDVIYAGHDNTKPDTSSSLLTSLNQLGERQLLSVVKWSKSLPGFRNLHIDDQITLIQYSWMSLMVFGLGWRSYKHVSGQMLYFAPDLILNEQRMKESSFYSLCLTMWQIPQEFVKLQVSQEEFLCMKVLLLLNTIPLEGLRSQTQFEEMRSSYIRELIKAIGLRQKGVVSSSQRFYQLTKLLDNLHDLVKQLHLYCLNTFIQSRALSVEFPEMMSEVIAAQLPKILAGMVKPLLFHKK
Outline: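 Fluorescence from LiveBLAzer B/G FRET substrate cleavage (2 hr, RT) reported PR activation in PR-UAS-bla HEK 293T cells treated 16 hr at 37C/5% CO2 with compounds; medium contained 2% charcoal-stripped FBS.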

[3] = target: Progesterone receptor (Homo sapiens) (UniProt P06401); assay: qHTS assay to identify small molecule antagonists of the progesterone receptor (PR) signaling pathway (AID 1346795; active = well fitted inhibition curve with a large enough effect in the signal ratio in the repeat runs, not every such curve was filed as active; the % refers to the signal ratio)
Outline: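 Fluorescence intensity measured 2 hr after adding beta-lactamase FRET substrate to PR-UAS-bla HEK293T cells that had been co-treated 16 hr with compound and 1 nM R5020 (final concentration) in 2% charcoal-stripped FBS.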

[4] = qHTS assay to identify small molecule antagonists of the progesterone receptor (PR) signaling pathway - cell viability counter screen (AID 1346798); also: series mostly up to about 92 µM; nearly all actives have a fitted effect of over 50% in size
Outline: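 CellTiter-Glo luminescence; PR-UAS-bla HEK293T, 3,000 cells/well; compound + R5020, 16 hr, 37C/5% CO2; 30 min RT before read.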

[5] = qHTS assay to identify small molecule antagonists of the TGF-beta/Smad signaling pathway - cell viability counter screen (AID 1346824); also: nearly all actives have a fitted effect of over 50% in size
Outline: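 Cytotoxicity counter-screen run in the same wells as the beta-lactamase Smad reporter read: CellTiter-Glo luminescence after 30 min at room temperature. HEK 293T SBE-bla cells had 5 hr compound exposure at 37 C with TGF-beta1 (0.25 ng/mL stock).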

[6] = qHTS assay to identify small molecule agonists of the TGF-beta/Smad signaling pathway - cell viability counter screen (AID 1346829); also: top concentration of the series differs between compounds; nearly all actives have a fitted effect of over 45% in size
Outline: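 Compound-treated SBE-bla HEK 293T cells (5 hr, 37 C) were assessed for viability with CellTiter-Glo in parallel with the reporter read.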

[7] = qHTS assay to identify small molecule agonists of the TGF-beta/Smad signaling pathway (AID 1346859; active = well fitted activation curve with a large enough effect in the signal ratio in the repeat runs, not every such curve was filed as active; the % refers to the signal ratio; also: series mostly up to about 77 µM)
Outline: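 After overnight seeding, SBE-bla HEK 293T cells are dosed with compounds in DMSO and kept 5 hr at 37 C, 5% CO2. LiveBLAzer-type FRET substrate is then applied for 2 hr at room temperature.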

[8] = target: Thyrotropin-releasing hormone receptor (Homo sapiens) (UniProt P34981); assay: qHTS assay to identify small molecule antagonists of the thyrotropin-releasing hormone receptor (TRHR) signaling pathway (AID 1346877; active = well fitted inhibition curve with a large enough effect in the repeat runs, not every such curve was filed as active; also: series mostly up to about 51 µM)
Thyrotropin-releasing hormone receptor (Homo sapiens), sequence (P34981 whole entry, looked up): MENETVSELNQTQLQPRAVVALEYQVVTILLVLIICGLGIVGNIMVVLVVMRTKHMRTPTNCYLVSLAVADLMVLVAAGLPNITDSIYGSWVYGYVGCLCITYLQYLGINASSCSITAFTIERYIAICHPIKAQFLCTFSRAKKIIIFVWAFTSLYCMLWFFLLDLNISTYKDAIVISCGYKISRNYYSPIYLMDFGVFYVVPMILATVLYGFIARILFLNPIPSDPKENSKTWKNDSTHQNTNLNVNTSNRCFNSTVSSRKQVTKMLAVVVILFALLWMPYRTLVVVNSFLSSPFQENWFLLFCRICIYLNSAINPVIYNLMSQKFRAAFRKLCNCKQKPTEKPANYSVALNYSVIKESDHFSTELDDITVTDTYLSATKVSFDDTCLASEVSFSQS
Outline: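 HEK293/TRHR cells, 18 h, 37 °C; Ca2+ dye 2 h; cpd 5 min RT; TRH 1 nM final; fluorescence read 3 min, 1 s intervals; 15 concs, triplicate.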

[9] = target: Thyrotropin-releasing hormone receptor (Homo sapiens) (UniProt P34981); assay: qHTS assay to identify small molecule agonists of the thyrotropin-releasing hormone receptor (TRHR) signaling pathway (AID 1346891; calls by dose curve;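 also: HEK293 cells expressing TRHR with calcium dye readout; series mostly up to about 58 µM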)
Outline: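 Compounds were tested as agonists at 15 concentrations, in triplicate, on TRHR-Hek293 cells; calcium-sensitive dye fluorescence was recorded for 3 min following addition.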

[10] = Human pregnane X receptor (PXR) small molecule agonists, qHTS cell viability counter screen (AID 1346977); also: nearly all actives have a fitted effect of over 50% in size
Outline: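 Viability counter screen: CellTiter-Fluor signal in PXR-Luc HepG2 cells, 24hr compound exposure, 37C, 5% CO2.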

[11] = Caspase-3/7 induction in HepG2 cells by small molecules, qHTS assay (AID 1346978); also: nearly all actives have a fitted effect of over 15% in size
Outline: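 Caspase-3/7 induction was measured by Caspase-Glo 3/7 luminescence (30 min, room temperature) after a 17 hr compound exposure of wild-type HepG2 cells seeded at 2,000 per well and pre-incubated 5 hr.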

[12] = Caspase-3/7 induction in CHO-K1 cells by small molecules, qHTS cell viability counter screen (AID 1346979); also: nearly all actives have a fitted effect of over 35% in size
Outline: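 Viability readout by fluorescence (CellTiter-Fluor) on wild-type CHO-K1 cells exposed for 16hr at 37C and 5% CO2 to compounds delivered in DMSO; reagent incubated 1hr before reading.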

[13] = Caspase-3/7 induction in CHO-K1 cells by small molecules, qHTS assay (AID 1346980); also: nearly all actives have a fitted effect of over 15% in size
Outline: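 Luminescent Caspase-Glo 3/7 read (30min, room temperature) quantified apoptosis induction. Cells were wild-type CHO-K1, treated with compound for 17hr at 37 C and 5% CO2.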

[14] = Caspase-3/7 induction in HepG2 cells by small molecules, qHTS cell viability counter screen (AID 1346981); also: series mostly up to about 92 µM; nearly all actives have a fitted effect of over 30% in size
Outline: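 Fluorescence read-out of live-cell protease activity (CellTiter-Fluor) after 1 hr with reagent. This was measured in the same wells as the caspase-3/7 luminescence, on HepG2 cells exposed to DMSO-dissolved compounds for 16 hr at 37 C.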

[15] = target: Nuclear receptor subfamily 1 group I member 2 (Homo sapiens) (UniProt O75469); assay: Human pregnane X receptor (PXR) small molecule agonists, qHTS assay (AID 1346982); also: nearly all actives have a fitted effect of over 35% in size; also: potency is read from the fitted curve at half-maximal effect
Nuclear receptor subfamily 1 group I member 2 (Homo sapiens), sequence (O75469 whole entry, looked up): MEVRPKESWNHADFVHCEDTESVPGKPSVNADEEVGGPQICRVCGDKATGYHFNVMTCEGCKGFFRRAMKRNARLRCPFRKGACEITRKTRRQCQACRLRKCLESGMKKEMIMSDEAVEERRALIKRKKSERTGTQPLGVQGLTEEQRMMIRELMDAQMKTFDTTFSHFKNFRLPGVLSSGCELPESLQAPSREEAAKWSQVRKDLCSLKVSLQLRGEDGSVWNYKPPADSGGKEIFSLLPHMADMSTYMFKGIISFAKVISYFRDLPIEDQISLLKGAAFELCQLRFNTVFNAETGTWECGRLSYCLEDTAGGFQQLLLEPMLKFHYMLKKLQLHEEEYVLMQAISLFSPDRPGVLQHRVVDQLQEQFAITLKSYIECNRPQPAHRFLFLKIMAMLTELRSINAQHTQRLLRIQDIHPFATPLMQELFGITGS
Outline: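 HepG2 PXR-Luc reporter line, 5% charcoal-stripped FBS; 5 hr pre-incubation, compound (DMSO) 24 hr at 37 C/5% CO2; ONE-Glo 30 min RT; luminescence read-out.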

[16] = target: Nuclear receptor subfamily 1 group I member 2 (Rattus norvegicus) (UniProt Q9R1A7); assay: Rat pregnane X receptor (rPXR) activation by small molecules, qHTS assay (AID 1346983); settings: rPXR luciferase reporter cells, One-Glo luminescence, 24 h; max activation: stronger effect = higher value; also: nearly all actives have a fitted effect of over 20% in size
Nuclear receptor subfamily 1 group I member 2 (Rattus norvegicus), sequence (Q9R1A7 whole entry, looked up): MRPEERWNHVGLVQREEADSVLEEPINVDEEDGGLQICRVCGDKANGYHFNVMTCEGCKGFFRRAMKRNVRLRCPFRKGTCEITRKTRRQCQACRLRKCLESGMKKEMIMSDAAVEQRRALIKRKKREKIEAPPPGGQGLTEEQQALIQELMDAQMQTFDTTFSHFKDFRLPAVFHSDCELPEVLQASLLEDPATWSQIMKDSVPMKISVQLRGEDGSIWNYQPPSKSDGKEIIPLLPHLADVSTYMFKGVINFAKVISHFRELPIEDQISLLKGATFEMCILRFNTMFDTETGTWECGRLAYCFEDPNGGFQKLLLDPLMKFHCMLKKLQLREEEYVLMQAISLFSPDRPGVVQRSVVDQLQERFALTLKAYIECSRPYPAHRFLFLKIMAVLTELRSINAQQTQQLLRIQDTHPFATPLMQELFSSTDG
Outline: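 Luminescent readout (One-Glo luciferase, 30 min room temperature) followed 24 hr compound treatment at 37 C of rPXR cells plated 2,000 per well and preincubated 5hr; qHTS format with compounds delivered in DMSO.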

[17] = target: Nuclear receptor subfamily 1 group I member 2 (Homo sapiens) (UniProt O75469); assay: CYP3A4 induction through human pregnane X receptor (PXR) by small molecules, qHTS assay (AID 1346984); also: nearly all actives have a fitted effect of over 40% in size
Outline: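 HepG2-derived DPX-2 line carrying PXR plus a CYP3A4-promoter luciferase reporter; cells plated 5 hr, compound-exposed 24 hr at 37C. CYP3A4 activity probed with 3uM (final) Luciferin-IPA for 3hr, then luciferase read after One-Glo.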

[18] = target: Nuclear receptor subfamily 1 group I member 2 (Homo sapiens) (UniProt O75469); assay: Human pregnane X receptor (PXR) activation by small molecules, qHTS assay (AID 1346985); also: nearly all actives have a fitted effect of over 40% in size
Outline: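 DPX-2 cells (HepG2 co-transfected with a PXR response element and a CYP3A4-promoter luciferase construct) were seeded at 2,000 per well, rested 5 hr at 37C, then exposed to DMSO-dissolved compounds for 24 hr. Activation was read as luciferase luminescence.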

[19] = target: Cytochrome P450 2D6 (Homo sapiens) (UniProt P10635); assay: Cytochrome P450 Family 2 Subfamily D Member 6 (CYP2D6) small molecule antagonists: luciferase reporter qHTS assay (AID 1671196); also: series mostly up to about 120 µM; nearly all actives have a fitted effect of over 50% in size
Cytochrome P450 2D6 (Homo sapiens), sequence (P10635 whole entry, looked up): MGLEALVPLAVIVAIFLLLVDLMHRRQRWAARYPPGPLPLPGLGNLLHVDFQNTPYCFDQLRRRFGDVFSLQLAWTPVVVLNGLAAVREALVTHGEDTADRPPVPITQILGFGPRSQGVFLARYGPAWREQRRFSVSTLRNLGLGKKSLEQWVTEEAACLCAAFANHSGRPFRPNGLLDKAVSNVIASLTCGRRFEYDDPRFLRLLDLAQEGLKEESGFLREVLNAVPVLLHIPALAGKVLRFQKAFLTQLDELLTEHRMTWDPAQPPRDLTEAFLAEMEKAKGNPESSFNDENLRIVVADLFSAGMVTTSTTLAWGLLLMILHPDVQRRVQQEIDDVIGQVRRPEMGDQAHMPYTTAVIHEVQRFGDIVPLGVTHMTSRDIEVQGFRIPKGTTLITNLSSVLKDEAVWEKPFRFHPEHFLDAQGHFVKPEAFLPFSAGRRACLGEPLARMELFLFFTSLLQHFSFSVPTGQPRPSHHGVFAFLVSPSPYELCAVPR
Outline: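 Luminogenic proluciferin substrate, CYP2D6 enzyme; 10 min RT preincubation with compound, NADPH regeneration system added, 1 h RT. Stop/detection reagent, 20 min RT, luminescence read (RLU). Signal proportional to CYP activity.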

[20] = qHTS assay to identify small molecule agonists of the progesterone receptor (PR) signaling pathway - cell viability counter screen (AID 1346799; calls by dose curve; also: nearly all actives have a fitted effect of over 45% in size)
Outline: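 In parallel with the beta-lactamase readout, cytotoxicity toward PR-UAS-bla HEK293T cells was measured by CellTiter-Glo luminescence following 16 hr compound incubation in 2% charcoal-stripped FBS medium.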

Question: Which results are given for `N#Cc1ccc(C(c2ccc(C#N)cc2)n2cncn2)cc1`?
Answer: Potency [1]: inactive; Potency [2]: inactive; Potency [3]: inactive; Potency [4]: inactive; outcome [5]: inactive; outcome [6]: inactive; outcome [7]: inactive; outcome [8]: inactive; Potency [9]: inactive; Potency [10]: inactive; Potency [11]: inactive; Potency [12]: inactive; outcome [13]: inactive; Potency [14]: inactive; Potency [15]: inactive; max activation [16]: 0.445%; Potency [17]: inactive; Potency [18]: inactive; Potency [19]: inactive

Question: With `CCCC(CCC)(C(=O)OCC)C(=O)OCC` as the compound, how does the Potency [1] read?
Answer: inactive

Question: What about the Potency [2] of the same compound?
Answer: inactive

Question: And the Potency [3]?
Answer: inactive

Question: And the Potency [4]?
Answer: inactive

Question: And the Potency [20]?
Answer: inactive

Question: And the outcome [6]?
Answer: inactive

Question: And the outcome [7]?
Answer: inactive

Question: And the outcome [8]?
Answer: inactive

Question: What about the Potency [9] of the same compound?
Answer: inactive

Question: And the Potency [11]?
Answer: inactive

Question: And the Potency [12]?
Answer: inactive

Question: What about the outcome [13] of the same compound?
Answer: inactive

Question: And the Potency [14]?
Answer: inactive

Question: And the Potency [15]?
Answer: inactive

Question: And the Potency [19]?
Answer: inactive

Question: Which Potency [1] does the source give for `CC(=O)Nc1ccc(C)c(Cl)c1` here?
Answer: inactive

Question: What about the Potency [2] of the same compound?
Answer: inactive

Question: What about the Potency [3] of the same compound?
Answer: inactive

Question: What about the Potency [4] of the same compound?
Answer: inactive

Question: What about the Potency [20] of the same compound?
Answer: inactive

Question: What about the outcome [5] of the same compound?
Answer: inactive

Question: And the outcome [7]?
Answer: inactive

Question: What about the outcome [8] of the same compound?
Answer: inactive

Question: What about the Potency [9] of the same compound?
Answer: inactive

Question: What about the Potency [11] of the same compound?
Answer: inactive

Question: And the Potency [12]?
Answer: inactive

Question: What about the outcome [13] of the same compound?
Answer: inactive

Question: What about the Potency [14] of the same compound?
Answer: inactive

Question: What about the Potency [19] of the same compound?
Answer: inactive

Question: Which results are given for `O=c1oc2c(O)c(O)cc3c(=O)oc4c(O)c(O)cc1c4c23`?
Answer: activity change, negative = cytotoxicity [1]: -2.74% [at 19 µM]; activation [2]: -0.0631% [at 19 µM]; activity change, negative = inhibition [3]: 7.58% [at 18.9 µM]; Potency [4]: inactive; activity change, negative = cytotoxicity [20]: -1.25% [at 19 µM]; viability change, negative = cytotoxic [5]: -7.88% [at 15.8 µM]; activation [7]: 5.13% [at 15.8 µM]; activity, negative = inhibition [8]: 1.88% [at 10.5 µM]; activation [9]: 0.184% [at 11.8 µM]; caspase activation [11]: 0.0819% [at 19 µM]; caspase-3/7 activation [13]: 0.998% [at 19 µM]; activity change, negative = cytotoxicity [14]: 1.61% [at 19 µM]; activation [15]: -29.4% [at 19 µM]; activity change, negative = inhibition [19]: -16.4% [at 23.6 µM]

Question: For `O=C1CCCc2ccccc21`, which Potency [1] is on record?
Answer: inactive

Question: What about the Potency [2] of the same compound?
Answer: inactive

Question: What about the Potency [3] of the same compound?
Answer: inactive

Question: And the Potency [4]?
Answer: inactive

Question: And the Potency [20]?
Answer: inactive

Question: What about the outcome [5] of the same compound?
Answer: inactive

Question: And the outcome [7]?
Answer: inactive

Question: And the Potency [10]?
Answer: inactive

Question: What about the Potency [11] of the same compound?
Answer: inactive

Question: What about the Potency [12] of the same compound?
Answer: inactive

Question: And the outcome [13]?
Answer: inactive

Question: And the Potency [14]?
Answer: inactive

Question: And the Potency [15]?
Answer: 39 µM (active)

Question: What does the source list for `CCCCCCn1c(=O)c2c(ncn2C)n(C)c1=O`?
Answer: Potency [1]: inactive; Potency [2]: inactive; Potency [3]: inactive; Potency [4]: inactive; Potency [20]: inactive; outcome [5]: inactive; outcome [6]: inactive; outcome [7]: inactive; Potency [10]: inactive; Potency [11]: inactive; Potency [12]: inactive; outcome [13]: inactive; Potency [14]: inactive; Potency [15]: inactive; Potency [19]: inactive

Question: Which results are given for `CCOC(=O)CS`?
Answer: Potency [1]: inactive; Potency [2]: 3.15 µM (active); Potency [3]: inactive; Potency [4]: inactive; Potency [20]: inactive; outcome [5]: inactive; outcome [7]: inactive; outcome [8]: inactive; Potency [9]: inactive; Potency [11]: inactive; Potency [12]: inactive; outcome [13]: inactive; Potency [14]: inactive; Potency [15]: inactive; Potency [19]: inactive

Question: Which results are given for `CC(C)OC(C)C`?
Answer: Potency [1]: inactive; Potency [2]: inactive; Potency [3]: inactive; Potency [4]: inactive; Potency [20]: inactive; outcome [5]: inactive; outcome [7]: inactive; Potency [10]: inactive; Potency [11]: inactive; Potency [12]: inactive; outcome [13]: inactive; Potency [14]: inactive; Potency [15]: inactive; Potency [19]: inactive

Question: For `CN1C(=O)CC(c2ccccc2)C1=O` (centres undefined), which Potency [1] is on record?
Answer: inactive

Question: And the Potency [2]?
Answer: inactive

Question: What about the Potency [3] of the same compound?
Answer: inactive

Question: And the Potency [4]?
Answer: inactive

Question: And the Potency [20]?
Answer: inactive

Question: What about the outcome [5] of the same compound?
Answer: inactive

Question: And the outcome [6]?
Answer: inactive

Question: What about the outcome [7] of the same compound?
Answer: inactive

Question: What about the Potency [10] of the same compound?
Answer: inactive

Question: And the Potency [11]?
Answer: inactive

Question: And the Potency [12]?
Answer: inactive

Question: What about the outcome [13] of the same compound?
Answer: inactive

Question: What about the Potency [14] of the same compound?
Answer: inactive

Question: What about the max activation [16] of the same compound?
Answer: -2.73%

Question: What about the Potency [19] of the same compound?
Answer: inactive
